Experimental data from PubChem BioAssay.
Active and inactive are the calls of the source.

How the values were obtained:
Albumin (Bos taurus) = Albumin (Bos taurus) (UniProt P02769); test: compounds binding labelled BSA control protein – biochemical, small-molecule microarray, Alexa647 label, 635/667 nm fluorescence, artefact control for SMM control protein annotation, profiling panel (AID 1118); settings: BSA-A647 binding, fluorescence 635 nm, higher = more signal;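 further: score merges 667 nm emission intensity and signal-to-noise per printed compound spot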
Albumin (Bos taurus), sequence (P02769 whole entry, looked up): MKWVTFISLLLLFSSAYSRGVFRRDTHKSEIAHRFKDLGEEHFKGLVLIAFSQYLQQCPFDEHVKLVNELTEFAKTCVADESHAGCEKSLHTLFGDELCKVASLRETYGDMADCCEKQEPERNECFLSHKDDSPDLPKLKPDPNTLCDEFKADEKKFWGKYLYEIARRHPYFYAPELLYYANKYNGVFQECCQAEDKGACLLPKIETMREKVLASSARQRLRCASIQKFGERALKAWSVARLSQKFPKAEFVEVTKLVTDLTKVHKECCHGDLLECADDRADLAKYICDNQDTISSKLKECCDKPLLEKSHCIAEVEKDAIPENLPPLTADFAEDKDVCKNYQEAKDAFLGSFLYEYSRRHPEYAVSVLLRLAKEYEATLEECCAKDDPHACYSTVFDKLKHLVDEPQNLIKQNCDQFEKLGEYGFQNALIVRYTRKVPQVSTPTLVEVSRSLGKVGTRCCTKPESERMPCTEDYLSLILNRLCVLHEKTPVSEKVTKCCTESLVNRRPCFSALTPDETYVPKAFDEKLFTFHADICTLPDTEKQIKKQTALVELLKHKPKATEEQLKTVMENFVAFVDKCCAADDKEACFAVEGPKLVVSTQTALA

[1] = probe aXIP binding to arrayed compounds – biochemical, NeuroSMM set, 635/667 nm fluorescence, primary screen (AID 1119); settings: small-molecule microarray, higher = more signal, called active from +8 up or from −8 down;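 further: probe is the protein aXip251-270 applied at 1 µg/mL to compound-printed slides; binding of probe to printed compounds measured as 667 nm fluorescence plus signal to noise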
[2] = probe aNOTCH3 binding on compound microarray – biochemical, small-molecule microarray, 635/667 nm fluorescence, primary screen (AID 1120); settings: higher = more signal;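 further: probe is a biotin-tagged antibody raised against NOTCH3 rather than NOTCH3 protein; score merges spot fluorescence near 667 nm with spot signal to noise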
[3] = probe aNOTCH2 binding on compound microarray – biochemical, small-molecule microarray, 635/667 nm fluorescence, primary screen (AID 1121); settings: higher = more signal;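 further: score merges feature fluorescence read at 667 nm with its signal to noise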
[4] = target: Carbonic anhydrase 2 (Homo sapiens) (UniProt P00918); test: compounds binding carbonic anhydrase 2 – biochemical, small-molecule microarray, Alexa647-labelled CAII, profiling panel (AID 1122); settings: CAII-A647 binding fluorescence, higher = more signal
[5] = COS7 lysate on small-molecule microarray, probe aHis, 635 nm (AID 1123); settings: COS7 cell lysate, fluorescence, higher = more signal;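 further: z-score combines 667nm fluorescence intensity with signal-to-noise per printed compound spot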
[6] = probe aLAP1 signal on lysate-treated microarray – cell lysate, small-molecule microarray, COS7 lysate, primary screen (AID 1124); settings: probe aLAP1, fluorescence, higher = more signal;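 further: lysate comes from COS7 cells expressing LAP1 and is applied at 0.3 µg/mL; score merges spot fluorescence near 667 nm with signal-to-noise over triplicate slides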
Sam68 (KHDRBS1) = test: compounds binding KHDRBS1 protein – biochemical, small-molecule microarray, 635 nm fluorescence, primary screen (AID 1125); settings: higher = more signal;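 further: score merges 667 nm channel intensity with signal to noise over triplicate slides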
[7] = system: Chordin-like protein 2 (CHRDL2); test: compounds binding chordin-like 2 – biochemical, small-molecule microarray, 635 nm fluorescence, primary screen (AID 1126); settings: fluorescence 635 nm, higher = more signal;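 further: printed compound slides probed with Chrdl2 protein at 4 µg/mL for 1 h at 4 C; score merges 667 nm emission intensity with signal to noise over three replicate slides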
[8] = target: Concanavalin-A (Canavalia ensiformis) (UniProt P02866); test: compounds binding concanavalin A lectin – biochemical, small-molecule microarray, Alexa647 label, 635 nm, artefact control for SMM control protein annotation, primary screen (AID 1127); settings: ConA-A647 binding fluorescence, higher = more signal;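 further: z combines 667 nm emission intensity with signal-to-noise across three replicate slides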
Concanavalin-A (Canavalia ensiformis), sequence (P02866 whole entry, looked up): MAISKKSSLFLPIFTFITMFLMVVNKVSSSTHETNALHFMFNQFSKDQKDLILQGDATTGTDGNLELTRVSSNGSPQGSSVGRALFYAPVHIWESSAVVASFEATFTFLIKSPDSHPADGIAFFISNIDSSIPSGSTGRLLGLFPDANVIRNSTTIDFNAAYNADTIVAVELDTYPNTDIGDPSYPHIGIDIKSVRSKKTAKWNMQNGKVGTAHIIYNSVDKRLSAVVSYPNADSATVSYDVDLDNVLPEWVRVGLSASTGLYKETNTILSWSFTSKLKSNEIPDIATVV

[9] = compounds binding Alexa647 anti-His antibody – biochemical, small-molecule microarray, 635 nm fluorescence, artefact control for SMM control protein annotation, primary screen (AID 1128); settings: higher = more signal;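 further: score merges feature fluorescence with signal-to-noise for each printed compound spot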
[10] = system: Human papillomavirus type 1a E7 protein (residues 1-88); test: HPV1a E7 small-molecule binders, primary screen, biochemical, small-molecule microarray, residues 1-88, 635 nm (AID 1129); settings: small-molecule microarray binding, fluorescence 635 nm; higher = more signal
[11] = target: Focal adhesion kinase 1 (Homo sapiens) (UniProt Q05397); test: PTK2 protein binding on printed compound slides – biochemical, small-molecule microarray, 635/667 nm fluorescence, BSA, DTT, primary screen (AID 1130); settings: 635 nm fluorescence, higher = more signal;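 further: composite of spot emission at 667 nm and signal to noise over triplicate slides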
Focal adhesion kinase 1 (Homo sapiens), sequence (Q05397 whole entry, looked up): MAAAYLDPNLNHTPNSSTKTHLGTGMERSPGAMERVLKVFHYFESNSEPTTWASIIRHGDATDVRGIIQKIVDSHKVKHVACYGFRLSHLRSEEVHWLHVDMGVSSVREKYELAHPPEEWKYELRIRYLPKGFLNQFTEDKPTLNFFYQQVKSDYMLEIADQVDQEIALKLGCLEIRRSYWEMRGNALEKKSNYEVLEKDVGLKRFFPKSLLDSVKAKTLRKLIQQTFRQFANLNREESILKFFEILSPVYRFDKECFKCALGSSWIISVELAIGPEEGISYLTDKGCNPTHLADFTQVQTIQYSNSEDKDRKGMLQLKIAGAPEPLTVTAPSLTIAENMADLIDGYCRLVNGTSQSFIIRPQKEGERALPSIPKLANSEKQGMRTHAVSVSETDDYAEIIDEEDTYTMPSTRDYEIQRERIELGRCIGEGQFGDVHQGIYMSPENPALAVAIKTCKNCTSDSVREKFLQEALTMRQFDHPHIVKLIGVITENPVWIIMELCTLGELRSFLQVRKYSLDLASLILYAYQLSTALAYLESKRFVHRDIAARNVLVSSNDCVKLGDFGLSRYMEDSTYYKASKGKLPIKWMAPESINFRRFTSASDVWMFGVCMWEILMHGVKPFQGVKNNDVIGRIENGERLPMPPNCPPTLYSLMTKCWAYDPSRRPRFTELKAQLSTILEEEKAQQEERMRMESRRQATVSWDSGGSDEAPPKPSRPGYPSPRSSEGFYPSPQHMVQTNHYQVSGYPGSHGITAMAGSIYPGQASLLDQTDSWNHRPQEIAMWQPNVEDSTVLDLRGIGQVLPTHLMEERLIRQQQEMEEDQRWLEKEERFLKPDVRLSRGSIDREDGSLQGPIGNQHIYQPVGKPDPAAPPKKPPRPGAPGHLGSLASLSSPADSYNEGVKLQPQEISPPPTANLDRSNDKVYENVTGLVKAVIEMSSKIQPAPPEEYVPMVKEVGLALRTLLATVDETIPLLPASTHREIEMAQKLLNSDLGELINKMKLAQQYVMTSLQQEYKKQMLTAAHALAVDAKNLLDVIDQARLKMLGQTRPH

[12] = system: Fibrinogen (Alexa647-labelled); test: Alexa647-fibrinogen binding to printed small molecules – biochemical, small-molecule microarray, 635/667 nm fluorescence, artefact control for SMM control-protein annotation, profiling panel (AID 1131); settings: fibrinogen-A647 binding fluorescence, higher = more signal;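 further: z-score merges 667 nm fluorescence with per-spot signal-to-noise over triplicate slides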
[13] = target: Follistatin (Homo sapiens) (UniProt P19883); test: FST protein binding to printed compounds – biochemical, small-molecule microarray, 635/667 nm fluorescence, primary screen (AID 1132); settings: 635 nm fluorescence, higher = more signal
Follistatin (Homo sapiens), sequence (P19883 whole entry, looked up): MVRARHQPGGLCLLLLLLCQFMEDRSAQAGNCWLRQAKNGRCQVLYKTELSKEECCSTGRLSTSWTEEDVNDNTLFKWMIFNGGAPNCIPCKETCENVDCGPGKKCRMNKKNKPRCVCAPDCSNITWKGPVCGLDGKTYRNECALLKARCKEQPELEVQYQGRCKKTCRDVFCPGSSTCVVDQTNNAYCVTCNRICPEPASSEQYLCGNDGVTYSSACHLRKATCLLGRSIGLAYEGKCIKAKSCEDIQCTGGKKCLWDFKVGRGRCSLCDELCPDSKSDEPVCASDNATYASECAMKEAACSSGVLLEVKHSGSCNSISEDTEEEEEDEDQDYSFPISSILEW

[14] = target: Fibroblast growth factor 2 (Homo sapiens) (UniProt P09038); test: basic fibroblast growth factor binding to printed compounds – biochemical, small-molecule microarray, 635/667 nm fluorescence, primary screen (AID 1133); settings: FGF2, fluorescence 635/667, higher = more signal
Fibroblast growth factor 2 (Homo sapiens), sequence (P09038 whole entry, looked up): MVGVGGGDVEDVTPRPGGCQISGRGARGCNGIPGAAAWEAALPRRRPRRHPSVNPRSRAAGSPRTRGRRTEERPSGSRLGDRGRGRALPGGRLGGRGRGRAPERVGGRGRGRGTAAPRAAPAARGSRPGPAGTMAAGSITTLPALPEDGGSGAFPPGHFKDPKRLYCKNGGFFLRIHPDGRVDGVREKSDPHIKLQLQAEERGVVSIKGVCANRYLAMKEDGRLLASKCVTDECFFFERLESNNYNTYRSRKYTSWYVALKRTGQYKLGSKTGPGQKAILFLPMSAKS

[15] = JC-1 mitochondrial potential readout, lung cancer cells – cell-based, A549, JC-1 fluorescence, basal, 24 h, 100 nL, profiling panel (AID 1138); settings: higher = more signal;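 further: A549 lung adenocarcinoma cells under basal conditions with no added stimulus; test concentration not given here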
Lefty1 = Lefty1 protein binding to printed compounds – biochemical, small-molecule microarray, 635/667 nm fluorescence, primary screen (AID 1139); settings: fluorescence 635/667, higher = more signal
[16] = system: wheat germ agglutinin (Triticum aestivum), Alexa647-labelled; test: Alexa647-WGA lectin binding to printed small molecules – biochemical, small-molecule microarray, 635/667 nm fluorescence, artefact control for SMM control-protein annotation, profiling panel (AID 1140); settings: WGA-A647 binding, 635 nm fluorescence, higher = more signal;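 further: score merges 667 nm feature emission with signal to noise over triplicate slides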
[17] = target: Luciferin 4-monooxygenase (Photinus pyralis) (UniProt P08659); test: inhibition of purified Photinus pyralis luciferase – biochemical, luminescence, purified enzyme, 2006 set, primary screen (AID 1141); settings: purified firefly luciferase, SteadyGlo luminescence, 30 min; higher = more signal, called active from +8 up or from −8 down;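 further: cell-free assay with purified firefly luciferase at 100 ng per well in PBS; test concentration not given here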
Luciferin 4-monooxygenase (Photinus pyralis), sequence (P08659 whole entry, looked up): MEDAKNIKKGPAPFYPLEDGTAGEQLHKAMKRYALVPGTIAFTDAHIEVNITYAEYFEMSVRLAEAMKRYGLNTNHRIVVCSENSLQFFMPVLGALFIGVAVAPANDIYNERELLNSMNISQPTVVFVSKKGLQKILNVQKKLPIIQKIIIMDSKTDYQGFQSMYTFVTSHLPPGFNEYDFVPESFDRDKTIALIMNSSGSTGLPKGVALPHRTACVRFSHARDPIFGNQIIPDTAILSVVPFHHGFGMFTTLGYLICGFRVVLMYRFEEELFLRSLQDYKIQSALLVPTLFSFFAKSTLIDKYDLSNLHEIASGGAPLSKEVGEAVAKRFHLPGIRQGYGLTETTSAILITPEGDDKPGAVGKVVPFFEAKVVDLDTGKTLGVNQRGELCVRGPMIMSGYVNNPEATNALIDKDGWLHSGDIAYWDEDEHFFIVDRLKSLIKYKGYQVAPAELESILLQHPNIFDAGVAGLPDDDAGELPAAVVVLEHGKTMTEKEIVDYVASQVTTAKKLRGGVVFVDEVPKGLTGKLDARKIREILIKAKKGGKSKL

Structure (SMILES) | composite z-score (Albumin (Bos taurus)) | composite Z-score [1] | composite z-score [2] | composite z-score [3] | composite z-score [4] | composite z-score [5] | composite z-score [6] | composite z-score (Sam68 (KHDRBS1)) | composite z-score [7] | composite z-score [8] | composite z-score [9] | composite z-score [10] | composite z-score [11] | composite z-score [12] | composite z-score [13] | composite z-score [14] | z-score [15] | composite z-score (Lefty1) | composite z-score [16] | z-score [17]
C=CC[C@@H](OC(=O)Nc1ccc(SC)cc1)c1ccc(OCCO)cc1 | -0.733 | 0.667 (inactive) | -0.267 | -0.179 | 0.758 | 1.99 | 0.105 | 0.655 | -2.01 | -0.264 | 2.42 | -0.0392 | -0.783 | -1.58 | -1.15 | -0.991 | 0.844 | -0.763 | -0.666 | -3.91 (inactive)
COc1ccc([Si](C)(C)[C@H]2[C@H](CC(=O)N(CCO)Cc3ccccc3)O[C@@]3(C(=O)N(Cc4ccc(N5CCOC5=O)cc4)c4ccccc43)[C@@H]2C)cc1 | -0.604 | 0.989 (inactive) | -0.0044 | -0.168 | 0.393 | 0.704 | 0.0474 | 0.641 | 0.457 | 1.06 | 0.845 | 0.0593 | 0.16 | 0.474 | 0.878 | 0.66 | 0.784 | 1.13 | 0.455 | -1.39 (inactive)
CC(CO)N1C(=O)[C@@H]2C3C(=O)OCCC/C=C\[C@H]3OC23C=CCN(Cc2ccccc2)C(=O)[C@@H]13 (stereo not given in full) | -0.656 | -0.427 (inactive) | -0.189 | -0.177 | 0.866 | -0.255 | -0.285 | -0.164 | -1.64 | -2.2 | -1.18 | -1.47 | -0.55 | -1.52 | -0.742 | -0.426 | 0.935 | -0.532 | -1.54 | -1.56 (inactive)
[N-]=[N+]=NCc1ccccc1C[C@@]1(C(=O)O)N=C(c2ccc(OCCCO)cc2)O[C@@H]1c1ccccc1 | 0.433 | 0.114 (inactive) | -0.133 | 0.0278 | 0.658 | 1.53 | 1.48 | 0.782 | -1.24 | 0.933 | 0.822 | 0.998 | 0.829 | 0.808 | 0.322 | -0.41 | 1.34 | -0.771 | 1.1 | -1.05 (inactive)
NCCCCCCNC(=O)[C@@H]1C[C@@H]2C(=O)N[C@@H](Cc3ccccc3)C(=O)N2[C@@H]1c1ccc(O)cc1 | 0.676 | 0.755 (inactive) | 0.0418 | -0.112 | 0.65 | 0.68 | 0.915 | 1.06 | 0.283 | 1.12 | 1.94 | 0.434 | 0.332 | 0.63 | 0.898 | 0.312 | 0.613 | 0.104 | 0.931 | -1.15 (inactive)
COCCCN1C(=O)[C@@]2(Cc3ccccc31)c1ccccc1C(=O)N(Cc1ccccc1Cl)[C@H]2c1ccc(CO)cc1 | -0.538 | -0.17 (inactive) | -0.126 | -0.162 | 0.106 | -0.0024 | 0.179 | 0.0462 | -0.272 | 0.0915 | -1.15 | -1.53 | -0.557 | -0.358 | -0.45 | -0.0761 | 0.83 | -0.348 | -1.02 | -1.13 (inactive)
CCOC(=O)C[C@H]1[C@H](OC(=O)c2cc3ccccc3oc2=O)[C@@H](NC(=O)c2ccccc2)c2cc(OCCCO)ccc2N1C(=O)Cc1ccc(OC)cc1 | -0.0029 | -0.0478 (inactive) | 0.0488 | -0.0578 | 0.467 | 0.257 | 0.324 | 0.382 | 0.357 | 0.773 | -0.657 | 0.345 | 0.5 | 0.465 | 0.856 | 0.948 | -0.42 | 0.584 | 0.247 | -0.243 (inactive)
C=C(COC)/C(=C/C[C@H](OC(C)=O)c1ccc(CO)o1)c1cnc2ccccc2c1 | 0.15 | 0.837 (inactive) | 0.116 | -0.11 | 0.969 | 1.25 | -0.105 | 1.29 | 1.14 | 1.09 | 1.28 | 1.17 | 0.284 | -0.0185 | 1.42 | 1.31 | 0.861 | 1.58 | 1.35 | -2.1 (inactive)
O=C1c2ccccc2C(=O)c2cc([C@H]3Oc4ccccc4S(=O)(=O)N4CCC[C@@H]34)ccc21 | -0.791 | -0.228 (inactive) | -0.227 | -0.0933 | -0.157 | -0.319 | -0.235 | -1.02 | -0.504 | -2.59 | -1.02 | -0.551 | -0.953 | -0.91 | -1.07 | -0.533 | 1.18 | -0.534 | -1.26 | -1.04 (inactive)
CC(=O)OC(C/C=C\B1OC(C)(C)C(C)(C)O1)c1ccccc1 (stereo not given) | -0.274 | -0.806 (inactive) | -0.146 | -0.166 | -0.411 | -0.279 | -0.0949 | 0.0684 | 1.09 | -0.923 | -0.0541 | -0.373 | -0.379 | 0.221 | 0.0255 | -0.377 | 1.45 | -0.0863 | -0.405 | -1.54 (inactive)
CO[C@H]1O[C@H](CO)[C@@H](OC(=O)CCc2ccccc2)[C@@H]2OC(=O)[C@H](Cc3ccccc3)C/C=C/C[C@@H](Cc3ccccc3)C(=O)O[C@@H]12 | -0.707 | 0.508 (inactive) | -0.19 | -0.0928 | 0.746 | 0.75 | -0.662 | 0.506 | -0.845 | -1.04 | -0.13 | -0.109 | 0.186 | -0.565 | -0.618 | -0.38 | 1.01 | -0.71 | -1.32 | -1.21 (inactive)
O=C(NC1CC1)[C@@H]1c2ccccc2C(=O)N(Cc2ccccc2C(F)(F)F)[C@H]1c1ccc(CO)cc1 | 0.289 | 2.36 (inactive) | 0.0194 | -0.0173 | 0.676 | 2.26 | 0.234 | 1.35 | 0.102 | 1.08 | 0.911 | 1.1 | 0.829 | 0.428 | 0.928 | 0.86 | 2.04 | 0.159 | 0.527 | -0.945 (inactive)
C=CCNC(=O)[C@@H]1[C@H]2C(=O)O[C@H](c3ccccc3)[C@H](c3ccccc3)N2[C@H](c2ccc(O)cc2)[C@@]12C(=O)N(C(=O)OCCOC)c1ccc(C#Cc3ccc(OC)cc3)cc12 | -0.0706 | 0.574 (inactive) | 0.13 | 0.0406 | 0.484 | 1.46 | 0.478 | 1.32 | 0.455 | 1.12 | 0.539 | 1.13 | 1.68 | 0.8 | 0.949 | 0.915 | -0.0671 | 0.544 | 1.06 | -1.23 (inactive)
COCCOC(=O)N1C(=O)[C@@]2(c3cc(C#CCNC(N)=O)ccc31)[C@H](C(=O)NC[C@H](O)c1ccccc1)[C@H]1C(=O)O[C@H](c3ccccc3)[C@H](c3ccccc3)N1[C@@H]2c1ccc(O)cc1 | 0.348 | 0.239 (inactive) | -0.0044 | -0.104 | 0.0718 | 1.14 | 1.01 | 0.928 | -0.474 | 1.02 | 0.95 | 0.502 | 0.492 | 0.651 | 1.35 | 0.674 | -0.175 | 0.16 | 0.436 | -1.48 (inactive)
C=C[C@H](OC)[C@@H](OC(=O)Nc1ccc(OC)cc1)c1ccc(OC)c(O)c1 | -2.02 | -0.403 (inactive) | -0.374 | -0.181 | 0.633 | -0.844 | 0.0191 | -0.667 | -2.31 | -2.17 | -1.22 | -1.3 | 0.7 | -2.93 | -0.823 | -1.23 | 1.19 | -1.75 | -2.18 | -1.67 (inactive)
COc1ccc([Si](C)(C)[C@H]2[C@H](CC(=O)N(CCO)Cc3ccccc3)O[C@@]3(C(=O)N(Cc4ccc(N5CCC5=O)cc4)c4ccccc43)[C@@H]2C)cc1 | 0.101 | 0.506 (inactive) | -0.219 | -0.141 | 0.339 | 0.888 | 0.371 | -0.114 | 0.286 | 0.385 | 0.122 | -0.178 | 0.13 | 0.158 | 0.41 | 0.11 | 0.0735 | -0.143 | 0.429 | -1.23 (inactive)
